About 770 (37%) of roughly 2,100 compounds were called active.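 How the source made its calls: active means by-eye trace score of 1 for enhancers or -1 for inhibitors, so actives lie on both sides (some results past the limit were not filed as active); inactive means score 0, or 3 fluorescent, or 4 baseline rise.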 The list shows a part of the results.
target: G protein-activated inward rectifier potassium channel 2 (Homo sapiens) + G protein-activated inward rectifier potassium channel 1 (Homo sapiens) (UniProt P48051+P48549); test: GIRK1/2 thallium flux modulators, retest, confirmation, cell-based, HEK293 rmGlu8/hGIRK1/2, FluoZin-2 (AID 623911); conditions: HEK293 rmGlu8/hGIRK1/2, thallium flux FluoZin-2; actives lie on both sides; glutamate co-added at its EC20 level
Sequence (P48051 whole entry, looked up): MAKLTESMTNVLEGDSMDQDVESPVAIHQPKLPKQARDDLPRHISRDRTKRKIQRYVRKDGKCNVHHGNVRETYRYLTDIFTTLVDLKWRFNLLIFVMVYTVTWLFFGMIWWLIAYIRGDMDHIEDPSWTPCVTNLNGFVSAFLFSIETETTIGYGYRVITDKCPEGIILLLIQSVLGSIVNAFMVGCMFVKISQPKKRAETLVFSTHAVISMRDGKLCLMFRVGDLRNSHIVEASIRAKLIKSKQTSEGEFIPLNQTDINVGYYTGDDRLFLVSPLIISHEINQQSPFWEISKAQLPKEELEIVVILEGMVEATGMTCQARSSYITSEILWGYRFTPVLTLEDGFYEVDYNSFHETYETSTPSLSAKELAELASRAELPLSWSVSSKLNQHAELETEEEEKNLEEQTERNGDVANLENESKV
Sequence (P48549 whole entry, looked up): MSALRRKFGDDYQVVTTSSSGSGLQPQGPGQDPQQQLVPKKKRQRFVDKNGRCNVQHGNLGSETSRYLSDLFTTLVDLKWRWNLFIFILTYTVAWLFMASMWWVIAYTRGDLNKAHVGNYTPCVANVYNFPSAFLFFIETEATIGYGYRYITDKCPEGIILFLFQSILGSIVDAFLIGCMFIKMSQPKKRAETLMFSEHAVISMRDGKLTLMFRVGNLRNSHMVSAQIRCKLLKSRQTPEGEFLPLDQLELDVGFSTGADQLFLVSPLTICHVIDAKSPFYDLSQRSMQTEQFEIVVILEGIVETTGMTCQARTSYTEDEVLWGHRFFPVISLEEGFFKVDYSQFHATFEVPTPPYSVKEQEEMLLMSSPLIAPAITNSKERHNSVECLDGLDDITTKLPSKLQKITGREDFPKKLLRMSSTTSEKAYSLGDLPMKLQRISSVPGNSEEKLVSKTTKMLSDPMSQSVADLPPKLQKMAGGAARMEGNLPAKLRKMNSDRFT

Row | SMILES | manual score
1 | COC(=O)c1c(NC(=O)CSc2nnc(-c3cccnc3)n2Cc2ccco2)sc(C)c1C | -0.5 (inactive)
2 | COc1ccc(C(=S)Nc2ccc(N(C)C)cc2)cc1 | 0 (inactive)
3 | CCc1ccc2c(c1)C1(NN=C(c3ccc(C)cc3)S1)C(=O)N2 (stereo not given) | 0 (inactive)
4 | COc1ccc(NC(=O)NC(C)c2ccncc2)cc1OC (stereo not given) | 0 (inactive)
5 | CCCc1cc(-c2n[nH]c(=S)n2C(C)c2ccccc2)cs1 (stereo not given) | 0 (inactive)
6 | O=C(CCCc1nc(-c2ccc(Cl)cc2)no1)Nc1cccnc1 | 0 (inactive)
7 | COc1cc(CNCCc2c[nH]c3ccccc23)ccc1OCc1ccc(F)cc1 | -1 (active)
8 | C=CCN1C(=O)/C(=C2/Sc3ccccc3N2C)SC1=Nc1c(C)n[nH]c1C | 0 (inactive)
9 | O=C(O)CC/C(=C\c1cc([N+](=O)[O-])ccc1Cl)c1nc2ccccc2s1 | -0.5 (inactive)
10 | Cc1cccc(NC(=S)NNC(=O)c2sccc2C)c1 | 1 (active)
11 | N#Cc1nc(COc2ccccc2)oc1N1CCN(c2cccc(Cl)c2)CC1 | 0 (inactive)
12 | CC(=O)c1c(C(C)=O)c(C)n(-c2nc(-c3cccs3)c(C)s2)c1C | -1 (active)
13 | O=C(CN1C(=O)c2cccc3cccc(c23)C1=O)N1CCN(c2ccccn2)CC1 | 3 (inactive)
14 | C=CCN(CC=C)S(=O)(=O)c1ccc(NC(=S)NC(=O)c2ccco2)cc1 | 0 (inactive)
15 | CC(C)Sc1nc2c(c(=O)[nH]1)C(c1cccs1)C1=C(CC(C)(C)CC1=O)N2 (stereo not given) | -1 (active)
16 | CCOc1cc2[nH]c(=S)n(C(C)C)c(=O)c2cc1OCC | 1 (active)
17 | Cc1oc(-c2cccc(Cl)c2)nc1CN1CCCC(C(=O)NCc2ccco2)C1 (stereo not given) | -1 (active)
18 | S=c1[nH]cnc2scc(-c3ccccc3)c12 | 1 (active)
19 | COc1ccc(C(CCNCc2ccccc2F)c2ccc(F)cc2)cc1 (stereo not given) | -1 (active)
20 | CCOc1cc(C2NN=C(c3ccc(C)cc3)S2)ccc1O (stereo not given) | 0.5 (inactive)
21 | Oc1ccccc1CNc1ccc(Br)cn1 | 0 (inactive)
22 | CCOc1ccc(Br)cc1/C(C)=N\NC1=NCCN1 | -1 (active)
23 | Clc1ccc2[nH]c3c(NCC4CCCO4)ncnc3c2c1 (stereo not given) | 0 (inactive)
24 | CC(C)CCNC(=O)C(C)N(C(=O)Cn1nnc(-c2ccc(F)cc2)n1)C1CCCC1 (stereo not given) | 0.5 (inactive)
25 | O=C(O)c1cnc(-c2ccccc2)nc1Sc1ccccc1Cl | 0 (inactive)
26 | COc1cccc(N(CC(=O)Nc2cccc(C(C)=O)c2)S(C)(=O)=O)c1 | 0 (inactive)
27 | CCCCn1nnc(NC(=S)NC(=O)c2ccc(-c3cccc(Cl)c3Cl)o2)n1 | 0.5 (inactive)
28 | Fc1cccc(/C=N/NC(=S)Nc2ccccc2Cl)c1 | 0.5 (inactive)
29 | CSc1cccc(NC(=O)CN(c2ccccc2)S(=O)(=O)N(C)C)c1 | 1 (active)
30 | Cc1ccc(-n2[nH]c(C)c(C=Nc3cc(C)ccn3)c2=O)cc1 | 0 (inactive)
